According to PubChem BioAssay (NCATS):
Inconclusive results are not listed. Calls of active or inactive are those of the source. The call rests on the fitted dose curve; in most records, active means well fitted cell-killing curve with a large enough effect; inconclusive means small, poorly fitted or top-dose-only effect, or effect the other way; inactive means no such curve, though single readings can be large or run the other way.

Assays:
[1] = Quantitative High-Throughput drug screen in 47 multiple myeloma cell lines against the NCATS MIPE library collection: OCIMY7_PLB cell viability assay (AID 1918987); details: OCI-MY7 myeloma viability, CellTiter-Glo ATP, 48 h; viability (% of DMSO): at 45.8 µM (top of the series); further: nearly all actives have a fitted effect of over 65% in size; further: potency means the concentration at half of the fitted maximal effect
Method in brief: (§1)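 Viability after 48 h drug exposure was measured as ATP-dependent luminescence. Cells, 500 per well, sat at 37 °C under 5% CO2; DMSO wells set 100%, media-only wells 0%.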

[2] = Quantitative High-Throughput drug screen in 47 multiple myeloma cell lines against the NCATS MIPE library collection: OPM1_PLB cell viability assay (AID 1918989); details: CellTiter-Glo, 48 h; series mostly up to 45.8 µM; further: nearly all actives have a fitted effect of over 40% in size; further: potency means the concentration at half of the fitted maximal effect
Method in brief: as §1

[3] = Quantitative High-Throughput drug screen in 47 multiple myeloma cell lines against the NCATS MIPE library collection: U266_ATCC cell viability assay (AID 1919864); details: U266 myeloma viability, CellTiter-Glo ATP luminescence, 48 h; series mostly up to 45.8 µM; further: nearly all actives have a fitted effect of over 35% in size; further: potency means the concentration at half of the fitted maximal effect
Method in brief: as §1

[4] = Quantitative High-Throughput drug screen in 47 multiple myeloma cell lines against the NCATS MIPE library collection: VP6_DJ cell viability assay (AID 1919867); details: ATP luminescence, 48 h; series mostly up to 45.8 µM; further: nearly all actives have a fitted effect of over 40% in size; further: potency means the concentration at half of the fitted maximal effect
Method in brief: as §1

[5] = Quantitative High-Throughput drug screen in 47 multiple myeloma cell lines against the NCATS MIPE library collection: PCM6_Riken cell viability assay (AID 1919870); details: CellTiter-Glo ATP, 48 h; series mostly up to 45.8 µM; further: nearly all actives have a fitted effect of over 30% in size; further: potency means the concentration at half of the fitted maximal effect
Method in brief: as §1

[6] = Quantitative High-Throughput drug screen in 47 multiple myeloma cell lines against the NCATS MIPE library collection: KMS11_JCRBsus cell viability assay (AID 1919873); details: KMS11 myeloma viability, CellTiter-Glo ATP luminescence, 48 h; series mostly up to 45.8 µM; further: nearly all actives have a fitted effect of over 50% in size; further: potency means the concentration at half of the fitted maximal effect
Method in brief: as §1

[7] = Quantitative High-Throughput drug screen in 47 multiple myeloma cell lines against the NCATS MIPE library collection: L363_DSMZ cell viability assay (AID 1918984); details: L363 myeloma viability, CellTiter-Glo ATP luminescence, 48 h; series mostly up to 45.8 µM; further: nearly all actives have a fitted effect of over 40% in size
Method in brief: as §1

[8] = Quantitative High-Throughput drug screen in 47 multiple myeloma cell lines against the NCATS MIPE library collection: OCIMY5_PLB cell viability assay (AID 1918988); details: OCI-MY5 myeloma viability, ATP luminescence, 48 h; series mostly up to 45.8 µM; further: nearly all actives have a fitted effect of over 65% in size; further: potency means the concentration at half of the fitted maximal effect
Method in brief: as §1

[9] = Quantitative High-Throughput drug screen in 47 multiple myeloma cell lines against the NCATS MIPE library collection: XG1_PLB cell viability assay (AID 1919866); details: CellTiter-Glo ATP, 48 h; series mostly up to 45.8 µM; further: nearly all actives have a fitted effect of over 35% in size; further: potency means the concentration at half of the fitted maximal effect
Method in brief: as §1

[10] = Quantitative High-Throughput drug screen in 47 multiple myeloma cell lines against the NCATS MIPE library collection: XG6_PLB cell viability assay (AID 1919865); details: XG6 myeloma viability, CellTiter-Glo ATP luminescence, 48 h; series mostly up to 45.8 µM; further: nearly all actives have a fitted effect of over 40% in size; further: potency means the concentration at half of the fitted maximal effect
Method in brief: as §1

[11] = Quantitative High-Throughput drug screen in 47 multiple myeloma cell lines against the NCATS MIPE library collection: UTMC2_PLB cell viability assay (AID 1919868); details: CellTiter-Glo ATP luminescence, 48 h; viability (% of DMSO control): at 45.8 µM (top of the series); further: nearly all actives have a fitted effect of over 55% in size; further: potency means the concentration at half of the fitted maximal effect
Method in brief: as §1

[12] = Quantitative High-Throughput drug screen in 47 multiple myeloma cell lines against the NCATS MIPE library collection: PE2_PLB cell viability assay (AID 1919869); details: PE2_PLB myeloma cells viability, ATP luminescence, 48 h; series mostly up to 45.8 µM; further: nearly all actives have a fitted effect of over 35% in size; further: potency means the concentration at half of the fitted maximal effect
Method in brief: as §1

[13] = Quantitative High-Throughput drug screen in 47 multiple myeloma cell lines against the NCATS MIPE library collection: OPM2_DSMZ cell viability assay (AID 1919872); details: OPM2 myeloma viability, CellTiter-Glo ATP luminescence, 48 h; series mostly up to 45.8 µM; further: nearly all actives have a fitted effect of over 30% in size; further: potency means the concentration at half of the fitted maximal effect
Method in brief: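 Myeloma cells (500 per well) were exposed to MIPE 4.0 compounds by pin transfer and incubated 48 hours at 37C, 5% CO2. Viability was read as ATP by CellTiter-Glo luminescence, normalised to DMSO (100%) and media-only (0%) wells.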

[14] = Quantitative High-Throughput drug screen in 47 multiple myeloma cell lines against the NCATS MIPE library collection: KMS28BM_JCRB cell viability assay (AID 1919874); details: CellTiter-Glo ATP, 48 h; series mostly up to 45.8 µM; further: nearly all actives have a fitted effect of over 35% in size; further: potency means the concentration at half of the fitted maximal effect
Method in brief: as §1

[15] = Quantitative High-Throughput drug screen in 47 multiple myeloma cell lines against the NCATS MIPE library collection: RPMI8226_ATCC cell viability assay (AID 1919871); details: RPMI8226 myeloma viability, CellTiter-Glo ATP luminescence, 48 h; series mostly up to 45.8 µM; further: nearly all actives have a fitted effect of over 30% in size; further: potency means the concentration at half of the fitted maximal effect
Method in brief: as §1

[16] = Quantitative High-Throughput drug screen in 47 multiple myeloma cell lines against the NCATS MIPE library collection: KMS34_JCRB cell viability assay (AID 1918985); details: KMS34 myeloma viability, CellTiter-Glo ATP luminescence, 48 h; series mostly up to 45.8 µM; further: nearly all actives have a fitted effect of over 40% in size; further: potency means the concentration at half of the fitted maximal effect
Method in brief: as §1

[17] = Quantitative High-Throughput drug screen in 47 multiple myeloma cell lines against the NCATS MIPE library collection: SKMM1_PLB cell viability assay (AID 1919863); details: SKMM1 myeloma viability, CellTiter-Glo ATP, 48 h; viability: active compounds read low; further: nearly all actives have a fitted effect of over 35% in size; further: potency means the concentration at half of the fitted maximal effect
Method in brief: as §1

CCc1cc(C(C)=NOCc2ccc(C3CCCCC3)c(C(F)(F)F)c2)ccc1CN1CC(C(=O)O)C1
active: Potency [1] 16.6 µM | Potency [2] 18.7 µM | Potency [4] 11.8 µM | Potency [5] 11.8 µM
inactive: Potency [3] | Potency [6]

Cc1ccc(-n2[nH]c(C)c(N=Nc3cccc(-c4cccc(C(=O)O)c4)c3O)c2=O)cc1C
inactive: Potency [7]
active: Potency [8] 26.4 µM | Potency [3] 20.9 µM | Potency [9] 23.5 µM | Potency [6] 23.5 µM

O=C(Nc1ccc(Oc2ccnc3[nH]ccc23)c(F)c1)c1cccn(-c2ccc(F)cc2)c1=O
inactive: Potency [2] | Potency [3] | Potency [11] | Potency [12] | Potency [13] | Potency [14]
active: Potency [10] 26.4 µM | Potency [9] 26.4 µM | Potency [4] 20.9 µM | Potency [5] 23.5 µM

C=C1CCC2[C@](C)(CO)C(O)CC[C@]2(C)C1CC=C1C(=O)OCC1O (stereo not given in full)
inactive: Potency [2] | Potency [3] | Potency [10] | Potency [9] | Potency [4] | Potency [5] | Potency [13] | Potency [14]
active: Potency [8] 42.9 µM | Potency [15] 0.0171 µM

COc1cc(C(=O)NC2CCN(C)CC2)ccc1Nc1ncc2c(n1)N(C1CCCC1)CCC(=O)N2C(C)C
active: Potency [1] 14.8 µM | Potency [2] 20.9 µM | Potency [3] 18.7 µM | Potency [10] 4.69 µM | Potency [9] 20.9 µM | Potency [4] 14.8 µM | Potency [12] 20.9 µM | Potency [5] 18.7 µM | Potency [6] 20.9 µM | Potency [14] 14.8 µM

CC(=O)O[C@H]1C[C@@H]2CC[C@H]3[C@H]4C[C@H]([N+]5(C)CCCCC5)[C@@H](OC(C)=O)[C@@]4(C)CC[C@@H]3[C@@]2(C)C[C@H]1[N+]1(C)CCCCC1
active: Potency [3] 23.5 µM
inactive: Potency [16] | viability [17] 128% | Potency [10] | Potency [9] | Potency [5] | Potency [15] | Potency [13] | Potency [6] | Potency [14]

O=C(Nc1nnc(-c2ccco2)o1)c1cc(-c2ccccc2)nc2ccccc12
active: Potency [1] 16.6 µM | Potency [8] 18.7 µM | Potency [10] 4.18 µM | Potency [9] 13.2 µM | Potency [4] 14.8 µM | Potency [11] 14.8 µM | Potency [12] 18.7 µM | Potency [5] 18.7 µM | Potency [15] 13.2 µM

COc1cc2c(cc1O)CCC1C2CC[C@@]2(C)C1CC[C@@H]2O (stereo not given in full)
active: Potency [16] 2.09 µM | Potency [1] 0.469 µM | Potency [8] 1.18 µM | Potency [2] 5.26 µM | Potency [17] 0.833 µM | Potency [3] 13.2 µM | Potency [10] 0.469 µM | Potency [9] 0.662 µM | Potency [4] 2.64 µM | Potency [11] 0.935 µM | Potency [12] 3.72 µM | Potency [13] 3.72 µM | Potency [6] 0.743 µM | Potency [14] 0.935 µM

COc1ccc(Nc2nccc(NCCO)n2)cc1
inactive: Potency [7] | Potency [2] | Potency [10] | Potency [9] | Potency [11]
active: Potency [4] 1.66 µM

CC(Cc1ccc(O)c(O)c1)(NN)C(=O)O (stereo not given)
active: Potency [6] 26.4 µM
inactive: Potency [7] | Potency [10] | Potency [9] | Potency [11] | Potency [12] | Potency [14]

Nc1nc(=O)n([C@H]2C[C@H](O)[C@@H](CO)O2)cc1F
active: Potency [16] 0.0026 µM | Potency [1] 0.526 µM | Potency [2] 0.0469 µM | Potency [9] 0.0118 µM | Potency [5] 0.059 µM
inactive: Potency [8] | viability [17] 129% | Potency [12] | Potency [15] | Potency [13] | Potency [14]

Cc1onc(-c2ccccc2)c1C(=O)N[C@@H]1C(=O)N2[C@@H](C(=O)O)C(C)(C)S[C@@H]12
inactive: Potency [1] | Potency [8] | Potency [2] | Potency [3] | Potency [10] | Potency [9] | Potency [5] | Potency [15] | Potency [13] | Potency [14]

CN(C)CC[C@H](c1ccc(Cl)cc1)c1ccccn1
active: Potency [9] 6.62 µM
inactive: Potency [11] | Potency [12] | Potency [5] | Potency [13]

CN(C)CC(=O)N1CCC(c2ccc(NC(=O)c3ncc(C#N)[nH]3)c(C3=CCCCC3)c2)CC1
active: Potency [1] 9.35 µM | Potency [8] 26.4 µM | Potency [2] 20.9 µM | Potency [3] 8.33 µM | Potency [10] 18.7 µM | Potency [9] 16.6 µM | Potency [4] 23.5 µM | Potency [11] 18.7 µM | Potency [12] 20.9 µM | Potency [5] 14.8 µM | Potency [14] 26.4 µM
inactive: Potency [16] | viability [17] 127% | Potency [15] | Potency [13]

CC(C)OC(=O)[C@H](C)N[P@](=O)(OC[C@H]1O[C@@H](n2ccc(=O)[nH]c2=O)[C@](C)(F)[C@H]1O)Oc1ccccc1
inactive: Potency [16] | viability [17] 127% | Potency [3] | Potency [15] | Potency [13] | Potency [6] | Potency [14]

O=c1c(O)c(-c2ccc(O)c(O)c2)oc2cc(O)ccc12
active: Potency [16] 18.7 µM | Potency [1] 6.62 µM | Potency [8] 20.9 µM | Potency [2] 18.7 µM | Potency [10] 18.7 µM | Potency [9] 13.2 µM | Potency [4] 14.8 µM | Potency [11] 13.2 µM | Potency [5] 9.35 µM | Potency [13] 23.5 µM
